Assay results: PubChem BioAssay (NCATS)
“And” between values parts separate entries of the source, which are not always exact repeats. Equal entries are not always repeated. Results filed as inconclusive are left out. Some compounds were tested as several samples or in several runs, with calls that do not always agree. The source made the active and inactive calls. Unless noted, calls follow the shape of the dose curve; as a rule, active = well fitted curve in the direction sought with a large enough effect; inconclusive = small, poorly fitted or top-dose-only effect, or another doubt; inactive = no such curve, though single readings can be large; an effect the other way counts as inactive or inconclusive.

Columns and labels:
[1] = target: Luciferin 4-monooxygenase (Photinus pyralis) (UniProt P08659); assay: Biochemical firefly luciferase enzyme assay for NPC (AID 624030);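 also: purified P. pyralis luciferase at 10 nM with luciferin and ATP substrate; series mostly up to about 59 µM; 0% = DMSO and -100% = full luciferase inhibition by PTC124 control; nearly all actives have a fitted effect of over 70% in size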
Sequence of Luciferin 4-monooxygenase (Photinus pyralis) (P08659 whole entry, looked up): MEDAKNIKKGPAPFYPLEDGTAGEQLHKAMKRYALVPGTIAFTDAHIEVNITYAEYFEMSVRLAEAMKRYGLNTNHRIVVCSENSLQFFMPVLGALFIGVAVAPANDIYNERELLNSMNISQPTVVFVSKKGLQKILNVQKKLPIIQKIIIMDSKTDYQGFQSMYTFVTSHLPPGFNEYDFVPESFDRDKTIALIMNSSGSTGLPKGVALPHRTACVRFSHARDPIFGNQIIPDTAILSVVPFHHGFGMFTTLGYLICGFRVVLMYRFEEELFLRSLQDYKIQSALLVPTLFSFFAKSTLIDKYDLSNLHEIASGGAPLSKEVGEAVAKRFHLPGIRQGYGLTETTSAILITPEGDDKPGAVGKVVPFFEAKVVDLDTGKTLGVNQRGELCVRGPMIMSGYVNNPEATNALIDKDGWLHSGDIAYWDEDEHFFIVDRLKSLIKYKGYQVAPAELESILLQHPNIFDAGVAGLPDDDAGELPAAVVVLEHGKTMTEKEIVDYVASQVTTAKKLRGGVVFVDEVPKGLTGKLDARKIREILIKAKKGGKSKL
Method in brief: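 Direct inhibition of firefly luciferase enzyme (10 nM final, 50 mM Tris Acetate) assessed by luminescence within 5 minutes. Percent activity scaled between DMSO and PTC124 positive control, with concentration-effect curves classified by fit quality and response.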

[2] = S16 Schwann cell viability assay (CellTiter-Glo assay) (AID 624031); also: nearly all actives have a fitted effect of over 70% in size; also: potency is read from the fitted curve at half-maximal effect
Method in brief: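 CellTiter-Glo ATP luminescence counter-screen in untransfected S16 rat Schwann cells, 24h compound exposure at 37 degree Celsius after overnight seeding (500-750 cells/well); response scaled between cell-free wells and DMSO (0% activity), curves classed by r2 and magnitude.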

[3] = target: Voltage-gated inwardly rectifying potassium channel KCNH2 (Homo sapiens) (UniProt Q12809); assay: qHTS Assay for Small Molecule Inhibitors of the Human hERG Channel Activity (AID 588834);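 also: lower thallium flux fluorescence means stronger hERG block; nearly all actives have a fitted effect of over 50% in size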; also: potency is read from the fitted curve at half-maximal effect
Sequence of Voltage-gated inwardly rectifying potassium channel KCNH2 (Homo sapiens) (Q12809 whole entry, looked up): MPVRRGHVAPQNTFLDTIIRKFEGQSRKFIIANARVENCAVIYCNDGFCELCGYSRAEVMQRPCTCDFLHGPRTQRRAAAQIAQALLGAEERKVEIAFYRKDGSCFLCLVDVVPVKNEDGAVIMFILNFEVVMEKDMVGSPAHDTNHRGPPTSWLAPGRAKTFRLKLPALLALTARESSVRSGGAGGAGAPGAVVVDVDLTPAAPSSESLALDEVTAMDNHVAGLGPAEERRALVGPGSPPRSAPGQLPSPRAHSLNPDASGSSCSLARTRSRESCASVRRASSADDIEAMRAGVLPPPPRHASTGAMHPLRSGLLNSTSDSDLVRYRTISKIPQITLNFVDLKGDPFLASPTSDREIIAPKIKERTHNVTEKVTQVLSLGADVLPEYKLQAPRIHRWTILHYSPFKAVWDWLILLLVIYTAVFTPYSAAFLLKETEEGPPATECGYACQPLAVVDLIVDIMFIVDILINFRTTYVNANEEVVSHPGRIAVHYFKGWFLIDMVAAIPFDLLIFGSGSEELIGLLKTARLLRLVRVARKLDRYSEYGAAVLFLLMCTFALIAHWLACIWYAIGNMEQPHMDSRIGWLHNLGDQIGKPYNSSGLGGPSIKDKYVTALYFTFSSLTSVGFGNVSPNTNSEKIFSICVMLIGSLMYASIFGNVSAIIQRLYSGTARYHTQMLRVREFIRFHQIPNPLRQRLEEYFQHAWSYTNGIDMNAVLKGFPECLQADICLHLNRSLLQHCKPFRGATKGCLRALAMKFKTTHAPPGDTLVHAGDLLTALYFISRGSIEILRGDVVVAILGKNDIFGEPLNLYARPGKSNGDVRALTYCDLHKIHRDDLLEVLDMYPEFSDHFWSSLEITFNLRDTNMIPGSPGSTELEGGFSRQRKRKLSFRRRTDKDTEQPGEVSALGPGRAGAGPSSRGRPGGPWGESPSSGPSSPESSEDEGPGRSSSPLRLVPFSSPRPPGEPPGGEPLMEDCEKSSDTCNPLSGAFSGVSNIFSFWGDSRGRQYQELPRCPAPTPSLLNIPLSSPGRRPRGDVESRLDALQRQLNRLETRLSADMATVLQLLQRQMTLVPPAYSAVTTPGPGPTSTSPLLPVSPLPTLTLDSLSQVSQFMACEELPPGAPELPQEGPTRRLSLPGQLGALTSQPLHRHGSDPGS
Method in brief: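 Thallium serves as surrogate for K+ influx through BacMam-delivered hERG in U2OS cells. Compounds are added for about 10 minutes after dye loading; stimulation buffer then starts flux, monitored kinetically on FDSS.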

[4] = S16 Schwann cell PMP22 intronic element beta-lactamase assay (AID 624044; calls by dose curve; also: nearly all actives have a fitted effect of over 15% in size; also: potency is read from the fitted curve at half-maximal effect)
Method in brief: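 Beta-lactamase reporter under a PMP22 intronic regulatory element in stable S16 rat Schwann cells; 24 h compound exposure. 460 nm blue signal normalized between DMSO (0%) and potassium clavulanate, with 535 nm FRET tracking viability; curves classed by r2 and response.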

[5] = S16 Schwann cell PMP22 intronic element firefly luciferase assay (AID 624032); also: nearly all actives have a fitted effect of over 30% in size; also: potency is read from the fitted curve at half-maximal effect
Method in brief: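 Luciferase reporter of PMP22 intronic-element expression in stably transfected S16 rat Schwann cells, read by ONE-Glo luminescence after 24 h compound exposure at 37 C. Activity scaled between DMSO (0%) and positive-control PTC124; concentration-effect curves quality-classified.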

[6] = target: Glutaminase kidney isoform, mitochondrial (Homo sapiens) (UniProt O94925); assay: qHTS for Inhibitors of Glutaminase (GLS): LOPAC Validation (AID 624146); details: glutaminase enzyme activity inhibition; also: potency is read from the fitted curve at half-maximal effect; nearly all actives have a fitted effect of over 60% in size
Sequence of Glutaminase kidney isoform, mitochondrial (Homo sapiens) (O94925 whole entry, looked up, canonical isoform): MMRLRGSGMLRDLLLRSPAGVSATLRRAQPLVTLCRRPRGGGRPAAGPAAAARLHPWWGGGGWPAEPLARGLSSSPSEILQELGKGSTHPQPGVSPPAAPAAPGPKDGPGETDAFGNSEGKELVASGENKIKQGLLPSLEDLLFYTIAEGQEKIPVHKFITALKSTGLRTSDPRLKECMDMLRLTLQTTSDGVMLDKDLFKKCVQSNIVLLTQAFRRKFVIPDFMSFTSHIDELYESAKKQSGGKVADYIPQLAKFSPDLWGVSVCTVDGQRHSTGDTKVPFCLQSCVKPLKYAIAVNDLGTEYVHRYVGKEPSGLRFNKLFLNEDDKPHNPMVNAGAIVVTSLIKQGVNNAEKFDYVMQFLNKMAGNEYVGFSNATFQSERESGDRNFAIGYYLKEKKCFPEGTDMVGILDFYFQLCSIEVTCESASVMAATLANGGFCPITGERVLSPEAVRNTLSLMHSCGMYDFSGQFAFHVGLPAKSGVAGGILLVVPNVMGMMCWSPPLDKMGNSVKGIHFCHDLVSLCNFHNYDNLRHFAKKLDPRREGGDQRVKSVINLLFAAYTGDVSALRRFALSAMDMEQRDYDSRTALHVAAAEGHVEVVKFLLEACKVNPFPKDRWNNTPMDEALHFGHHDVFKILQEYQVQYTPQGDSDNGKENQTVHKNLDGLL
Method in brief: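 Read-out is an Amplex red fluorescence increase coupled through glutamate oxidase and HRP, measured before and after 30 min room-temperature incubation. hKGA is in 45 mM KH2PO4 (pH 8.2) with 0.02% Tween-20; glutamine added as 1mM solution.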

[7] = target: Glucagon-like peptide 1 receptor (Homo sapiens) (UniProt P43220); assay: qHTS of GLP-1 Receptor Agonists: LOPAC Validation (AID 624148);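 also: luminescence from a luciferase reporter switched on by cAMP; 0% is about no effect; higher luminescence signal means agonism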
Sequence of Glucagon-like peptide 1 receptor (Homo sapiens) (P43220 whole entry, looked up): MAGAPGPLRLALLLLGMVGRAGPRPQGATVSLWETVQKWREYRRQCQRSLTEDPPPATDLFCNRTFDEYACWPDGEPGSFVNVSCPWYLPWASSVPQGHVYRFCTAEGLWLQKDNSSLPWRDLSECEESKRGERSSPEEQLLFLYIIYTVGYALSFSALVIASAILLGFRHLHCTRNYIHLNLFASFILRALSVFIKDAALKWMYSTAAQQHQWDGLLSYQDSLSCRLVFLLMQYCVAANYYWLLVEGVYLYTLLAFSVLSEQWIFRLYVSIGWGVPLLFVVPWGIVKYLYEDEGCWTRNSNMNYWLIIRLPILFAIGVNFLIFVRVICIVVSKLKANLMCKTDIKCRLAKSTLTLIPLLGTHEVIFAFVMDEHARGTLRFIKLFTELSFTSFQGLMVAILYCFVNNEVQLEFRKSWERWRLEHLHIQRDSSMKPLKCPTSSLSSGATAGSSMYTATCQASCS
Method in brief: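 Agonism scored as increased luciferase luminescence driven by cAMP in HEK293 clones carrying GLP-1R. Cells settled 12 hours, received compound for 4-6 hr at 37 deg C, 5% CO2, and were read after 12 min detection reagent at RT.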

[8] = qHTS of Nrf2 Activators: LOPAC Validation (AID 624149); also: 0% is about no effect
Method in brief: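 Luciferase signal from ARE activation, read with Steady-Glo after 30 min at room temperature. Compounds were pin-transferred onto AREc32_Fluc cells (1000/well, OPTI-MEM/5% FBS, seeded overnight) and left 24 hr at 37 deg C.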

[9] = HTS Assay for Allosteric Antagonists of the Human D2 Dopamine Receptor: Hit Validation in HTRF (AID 624455);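 also: stable D1 dopamine receptor cell line scored for blocking the D1 response; % is scaled to controls: 0 for no effect and ±100 for the full control effect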
Method in brief: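 Inhibition of the D1-mediated response was measured by HTRF. Cells used were a line stably expressing the D1 dopamine receptor.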

[10] = qHTS assay for small molecule activators of the p53 signaling pathway (AID 651743; active = well fitted activation curve with a large enough effect in the signal ratio, not every such curve was filed as active; the % refers to the signal ratio; also: series mostly up to about 92 µM; % of control where 0% means no effect); details: HCT-116 p53RE-bla, beta-lactamase FRET ratio, 16 h; activation: stronger effect = higher value
Method in brief: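 After 16 hours compound treatment at 37 C, HCT-116 cells stably expressing p53RE-driven beta-lactamase were loaded with LiveBLAzer B/G FRET substrate for 2 hours at room temperature. Fluorescence intensity served as the p53 activation read-out.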

[11] = qHTS assay for small molecule activators of the nuclear factor-kappa B (NF-kB) signaling pathway (AID 651749; active = well fitted activation curve with a large enough effect in the signal ratio; the % refers to the signal ratio; also: series mostly up to about 77 µM; % of control where 0% means no effect); details: NF-kB-bla ME-180 cells, beta-lactamase FRET ratio, 16 h; stronger effect = higher value
Method in brief: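 Activation measured after 16 hr compound treatment at 37C, 5% CO2, of 2,000 ME-180 cells/well stably expressing an NF-kB response element–driven beta-lactamase reporter, via FRET-disruption fluorescence.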

[12] = target: Tumor necrosis factor (Homo sapiens) (UniProt P01375); assay: qHTS assay to identify small molecules that stimulate Tumor Necrosis Factor-alpha (TNF-alpha) secretion (AID 651757; active = well fitted curve in the direction sought with a large enough effect in the signal ratio; the % refers to the signal ratio; also: 0% is about no effect)
Sequence of Tumor necrosis factor (Homo sapiens) (P01375 whole entry, looked up): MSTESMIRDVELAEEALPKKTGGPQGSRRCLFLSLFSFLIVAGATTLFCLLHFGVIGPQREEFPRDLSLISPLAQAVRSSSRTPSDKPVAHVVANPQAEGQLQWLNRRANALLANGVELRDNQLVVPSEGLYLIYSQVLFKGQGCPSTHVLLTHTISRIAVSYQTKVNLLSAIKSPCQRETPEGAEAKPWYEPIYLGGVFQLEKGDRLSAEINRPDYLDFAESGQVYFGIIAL
Method in brief: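 Secreted TNF-alpha quantified by TR-FRET sandwich of two labeled anti-TNF-alpha antibodies, incubated 3 hr at room temperature. Preceded by 17 hr, 37 C compound treatment of THP-1 cells at 3000 cells/well.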

[13] = qHTS assay for small molecule disruptors of the mitochondrial membrane potential - 1 hr assay (AID 651754; calls by dose curve; also: % is scaled to controls: 0 for no effect and ±100 for the full control effect; nearly all actives have a fitted effect of over 35% in size)
Method in brief: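 Mitochondrial potential in living HepG2 cells after 1 hr compound treatment at 37C was read with Mito-MPS dye added for a further 30 min. Red aggregate and green monomer fluorescence were measured; loss of potential leaves dye as cytoplasmic monomers.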

[14] = qHTS assay for small molecule disruptors of the mitochondrial membrane potential - 5 hr assay (AID 651755; calls by dose curve; also: % is scaled to controls: 0 for no effect and ±100 for the full control effect; nearly all actives have a fitted effect of over 40% in size)
Method in brief: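 Membrane-potential dye readout: red aggregate (540 ex/590 em) versus green monomer (490 ex/535 em) fluorescence after 30 min dye loading, following 5 hr compound exposure at 37C of overnight-plated HepG2 cells.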

CC1=C(/C=C/C(C)=C/C=C/C(C)=C/C=C/C=C(C)/C=C/C=C(C)/C=C/C2=C(C)CCCC2(C)C)C(C)(C)CCC1
inactive: Potency [1] | Potency [2]

O=C(O)c1cc(=O)c2c3nc4ccccc4oc-3cc(=O)c2[nH]1
active: Potency [2] 36.1 µM
inactive: Potency [3] | Potency [4]

CCCC(=O)O[C@]1(C(=O)CCl)[C@H](C)C[C@@H]2[C@H]3CCC4=CC(=O)C=C[C@]4(C)[C@@]3(F)C(=O)C[C@@]21C
inactive: Potency [1] | Potency [2] | Potency [5] | Potency [4]

CN1Cc2c(N)cccc2C(c2ccccc2)C1 (stereo not given)
inactive: Potency [1] | Potency [2] | Potency [4] | outcome [7] | outcome [8] | outcome [9]
inactive and 12.6 µM (active): Potency [3]
active: Potency [6] 12.6 µM

C[C@H]1C[C@H]2[C@@H]3CCC4=CC(=O)C=C[C@]4(C)[C@@]3(F)[C@@H](O)C[C@]2(C)[C@@]1(O)C(=O)CO
inactive: Potency [3] | Potency [1] | Potency [2] | Potency [4] | activation [10] -9.59% | activation [11] -3.68%

Nc1ncnc2c1ncn2[C@@H]1O[C@H](COP(=O)(O)OP(=O)(O)OP(=O)(O)O)[C@@H](O)[C@H]1O
inactive: Potency [3] | Potency [2] | Potency [4]

CCCCCCCC(=O)O
inactive: Potency [3] | Potency [1] | Potency [2] | activation [10] -2.15% and 0.705% | outcome [12]

Nc1ccn([C@H]2CS[C@@H](CO)O2)c(=O)n1
inactive: Potency [3] | activation [10] -1.09% | activation [11] -1.13% | outcome [13] | outcome [14] | outcome [12]

CCCCCCCC/C=C\CCCCCCCC(=O)O
inactive: Potency [3] | Potency [1] | Potency [2] | Potency [4] | activation [10] 0.394% and 0.396% | outcome [13] | outcome [14] | outcome [12]

CC(Cc1ccc(O)c(O)c1)C(C)Cc1ccc(O)c(O)c1 (stereo not given)
active: Potency [4] 22.4 µM
inactive: Potency [3] | Potency [2]

CCOc1ccc2c(c1)C(C)=CC(C)(C)N2
inactive: Potency [3] | Potency [1] | Potency [2] | Potency [4] | activation [10] 3.65% | outcome [13] | outcome [14] | outcome [12]

C=C1C(=CC=C2CCC[C@@]3(C)[C@@H]2CC[C@H]3[C@H](C)CCCC(C)C)C[C@@H](O)C[C@@H]1O
inactive: Potency [3]
active: Potency [5] 0.0287 µM

Cc1ccccc1
inactive: Potency [3] | Potency [1] | Potency [2] | activation [10] 0.393% and -4.17% | outcome [13] | outcome [14] | outcome [12]

CCCC(=O)Nc1ncnc2c1ncn2C1OC2COP(=O)(O)OC2C1OC(=O)CCC (stereo not given)
inactive: Potency [3] | Potency [1] | Potency [2] | Potency [4]

O=C(O)CCC(=O)C(=O)O
inactive: Potency [3] | Potency [1] | Potency [2] | activation [10] -2.86% | activation [11] 0.211% | outcome [12]

CC(=O)Oc1cc(C)c(OC(C)=O)c2ccccc12
inactive: Potency [3] | Potency [1] | Potency [4]

O=S(=O)(O)c1ccc2c(N=Nc3ccc(S(=O)(=O)O)c4ccccc34)c(O)c(S(=O)(=O)O)cc2c1
inactive: Potency [3] | Potency [4]

CC(C)=O
inactive: Potency [3] | Potency [1] | Potency [2] | activation [10] -0.255% | activation [11] 2.82% | outcome [13] | outcome [14] | outcome [12]

C=CCSSSCC=C
inactive: Potency [3] | Potency [1] | Potency [5] | Potency [4]

CCOC(=O)C1=C(C)NC(C)=C(C(=O)OCC)C1c1ccccc1C=CC(=O)OC(C)(C)C
inactive: Potency [3] | Potency [1] | Potency [4]
